Screening results from PubChem BioAssay.
Shown are actives, neighbours in structure and some others; about 3.5% of the full set was active somewhere.
Pf apPOL inh: Pf-apPOL DNA polymerase inhibition | Recombinant Pf-apPOL, molecular beacon fluorescence, 1.5 h | inhibition, % at 10 µM | hit rate 0.25% among 210,000
mHTT CaM bind: inhibitors of human mutant huntingtin-calmodulin interaction; P42858; AlphaScreen His-mHTT/GST-CaM binding, luminescence; inhibition, % at 15 µM; hit rate 3.6% among 190,000; AID 1671202;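 note: 0% = both proteins with DMSO and 100% = one protein alone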
Starred values were filed as active, the others as inactive; . = no result shown. Cut-off read from the data, not from the text of the source: active = inhibition above about 50%; inactive = the rest.

SMILES	Pf apPOL inh	mHTT CaM bind
COc1cc([N+](=O)[O-])c(OC)cc1Br	.	-6
Cn1c(=O)c(NCCc2c[nH]c3ccccc23)nc2ccncc21	4	100*
O=C(c1ccco1)N1CCN(CC(=O)N2CCCc3c2c(=O)oc2ccc(O)cc32)CC1	8	1
CCCCC(C(=O)O)N1C(=O)C(=Cc2cc(OC)c(OC)c(OC)c2)SC1=S (centres undefined)	-64	55*
COc1cc(NC(=O)N2CCc3cn(C)c4cccc(c34)C2)cc(OC)c1	-1	-2
CC1=NN(c2ccc(Br)cc2)C(=O)/C1=C/c1ccc(-c2ccc3c(c2)C(=O)NC3=O)o1	-1	6
COc1cccc(CNC(=O)c2nc(-c3ccc(C)cc3)n3c2CCCCC3)c1	3	74*
CCOc1ccc(C2=C/C(=C\c3ccc(Br)o3)C(=O)O2)cc1	-5	98*
Oc1ccccc1-c1cc(-c2cccc(Br)c2)n[nH]1	-10	96*
Cc1ccc2oc(-c3ccc(Cl)c(NC(=O)c4ccco4)c3)nc2c1	3	-1
Nc1ccc(-c2cc(-c3ccccc3)nc(-c3ccc(N)cc3)n2)cc1	-6	8
N#CSC(CS(=O)(=O)c1ccccc1)c1ccccc1 (centres undefined)	-7	-10
COc1cc(/C=C2\Sc3ccccc3C2=O)cc(I)c1O	-3	74*
Oc1ccc(-c2csc(Nc3ccccn3)n2)c(O)c1	2	96*
COc1ccc(CCC(=O)NCCc2cn3cccc(C)c3n2)cc1	0	-4
O=c1[nH]c2ccccc2c2oc(-c3ccccc3F)nc12	-3	1
CC1CCN(c2ccc(N3CCC(C(=O)NCc4ccccn4)CC3)nn2)CC1	-6	71*
O=c1c(C=NCCCO)c(CSc2ccc(Cl)cc2)[nH]n1-c1nc2ccccc2s1	6	56*
Cc1ccc(Cl)cc1N1CCN(c2ncnc3c2nc2n3CCCC2)CC1	1	99*
Cc1cccc(NC(c2cccc(Cl)c2)c2ccc3cccnc3c2O)n1 (centres undefined)	-2	98*
CCNC(=O)c1ccc2c3c(onc13)-c1ccccc1C2=O	0	51*
Cc1cc2c(=O)n(CC(=O)Nc3cccc(C(F)(F)F)c3)cnc2s1	-1	-11
COCCCNC(=O)c1ccc2nc(-c3cccs3)c(-c3cccs3)nc2c1	1	-3
O=C(NS(=O)(=O)c1ccc(F)cc1)c1ccccc1	4	-16
O=C1c2cccnc2C(=O)N1c1ccc(-c2ccc([N+](=O)[O-])cc2)cc1	-6	1
SMILES	Pf apPOL inh	mHTT CaM bind
O=C(CN1CCN(CCO)CC1)Nc1ccc(OC(F)(F)Cl)cc1	0	-1
Cc1ccc(NC(=O)N2CCc3nc(-c4ccccc4)ncc3C2)cc1F	-5	-9
CCCCC1(C)OC(=O)C(=Cc2ccc(N(CC)CC)cc2)C(=O)O1 (centres undefined)	4	3
CC1(C)CC(=O)C2=C(C1)Nc1nc(SCc3ccccc3Cl)nn1C2c1cccnc1 (centres undefined)	1	2
O=C1C(Br)=C(Br)C(=O)C(Br)=C1Br	7	81*
O=C(NCCc1ccccn1)C1CCN(c2ccc(Br)cc2F)C1=O (centres undefined)	4	4
CCOC(=O)c1cc(-c2ccnn2S(=O)(=O)c2cccc(C(F)(F)F)c2)on1	82*	.
CC(=O)N1CCc2[nH]c3ccc(C(=O)NCCc4nc5ccccc5n4C)cc3c2C1	-2	14
Cc1ccc(C)c(NC(=O)CN2CCC3(CC2)N=C(c2ccccc2)C(=O)N3)c1	-3	7
O=C(c1cccn2c(=O)c3cc(Cl)ccc3nc12)N1CCc2ccccc2C1	-3	62*
O=C(NC1CCCCC1)N1CCc2nc(-c3ccc(F)cc3)ncc2C1	-3	2
O=C(Cc1ccccc1)N1CCc2c(nc3cc(-c4ccccc4Cl)[nH]n3c2=O)C1	18	27
COc1ccccc1/C=C1\SC(=O)N(Cc2ccc(F)cc2)C1=O	-6	-3
Cc1cccc(CNC(=O)c2nn(C)c3c2CN(C(=O)c2ccccc2C)CC3)c1	-12	27
CCCC1CCc2c(sc(NC(=O)c3ccncc3)c2C(N)=O)C1 (centres undefined)	66*	-5
Cc1cccc(-n2nc3c(c2NC(=O)/C=C/c2ccco2)CSC3)c1C	-4	95*
Cc1oc(C2CCN(C(=O)CCCc3ccccc3)CC2)nc1C(=O)N1CCOCC1	-8	25
CC(C)S(=O)(=O)c1ccc(CC(=O)N(Cc2cccs2)Cc2cccn2C)cc1	-12	16
COc1ccccc1NC(=O)C1(C)Oc2cccnc2N(C)C1=O (centres undefined)	-4	-5
Cc1ccccc1NC(=O)C1CCCN(c2ncc(-c3ccccc3)cn2)C1 (centres undefined)	-1	-2
Cn1cc2c(c1-c1ccccc1)c(=O)n(C)c(=O)n2C	-4	-1
O=C(Oc1ccc2c(c1)OC(=Cc1ccccc1Br)C2=O)c1ccco1	-4	50*
Cc1cccc(N2C(=O)NC(=O)/C(=C\c3cn(CC(=O)N4CCCC4)c4ccccc34)C2=O)c1C	-6	5
Cc1ccc(CNC(=O)Cc2c[nH]c3ncccc23)o1	0	-9
Cc1ccc2sc(-c3ccc(NCc4ccncc4)cc3)nc2c1	-4	-7
SMILES	Pf apPOL inh	mHTT CaM bind
COc1ccc(C)cc1N1C(=O)NC2CC1(C)Oc1c(OC)cccc12 (centres undefined)	-5	-1
COC(=O)C1CN(Cc2ccc(F)cc2)CCS(=O)(=O)N1Cc1ccc(C(F)(F)F)cc1 (centres undefined)	-3	69*
CCOc1ccc(C(=O)N2CCc3c(c(C(=O)NCc4cccc(C)c4)nn3C)C2)cc1	-11	-1
O=C(CC(c1ccccc1)c1ccccc1)Oc1coc(CSc2ncccn2)cc1=O	-1	99*
COc1ccc(CN2CCN(C(=O)c3ccc(C)s3)CC2)cn1	-2	0
CCN1Cc2nnn(Cc3ccccc3)c2-c2cc(F)ccc2S1(=O)=O	-3	94*
CCC(=O)Nc1ccc(NC(=O)COc2cccc(C)c2)cc1	-3	-2
CC(=O)C1=C(O)C(=O)N(CC(=O)O)C1c1cccc([N+](=O)[O-])c1 (centres undefined)	-1	-1
CCCN1CCN(c2ncc3c(n2)CCN(Cc2cc(Br)cs2)C3)CC1	1	29
CCOC(=O)Cc1ccc(NC(=O)N2CCCC2c2cc(C(C)C)on2)cc1 (centres undefined)	-2	1
Cc1ccc2[nH]c3c(c2c1)CCCC3=O	-6	2
Cc1cc2cc(CNC(=O)c3c(F)cccc3Cl)ccc2n1C	-23	4
COc1ccc(NC(N)=Nc2nc(C)cc(C)n2)c(OC)c1	3	-2
CCC(=O)N1CCc2cc(C(=O)NC3CC3)ccc21	-2	3
